Assay outcomes (PubChem)
G9a block = qHTS Assay for Inhibitors of Histone Lysine Methyltransferase G9a; G9a H3K9 monomethylation, AlphaScreen, 2 h; 350,000 tested, 8.8% active; Potency, µM (doses to about 102 µM), for the others: at the highest dose activity, negative = inhibition, usual class: inhibitors; Histone-lysine N-methyltransferase EHMT2 (Homo sapiens), Q96KQ7; AID 504332, 2011; also: potency is read from the fitted curve at half-maximal effect; % is scaled to controls: 0 for no effect and ±100 for the full control effect; nearly all actives have a fitted effect of over 75% in size
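Chemiluminescent proximity detection of H3K9 monomethylation, read after 10 min bead incubation in the dark. Reaction: 20 nM G9a, 500 nM biotin-H3K9 peptide, 20 uM SAM cofactor, 2 h, room temperature, following 15 min enzyme-compound preincubation.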
JMJD2A Tudor inh = qHTS Assay for Inhibitors of JMJD2A-Tudor Domain | Lysine-specific demethylase 4A (Homo sapiens), O75164 | 390,000 tested, 4.4% active | AID 504339, 2011 | AlphaScreen JMJD2A-Tudor / H3K4me3 peptide binding | Potency, µM (doses to about 114 µM), without a hit: at the highest dose activity change, negative = inhibition, usual class: inhibitors; also: potency is read from the fitted curve at half-maximal effect; % is scaled to controls: 0 for no effect and ±100 for the full control effect; nearly all actives have a fitted effect of over 50% in size
BAZ2B inh = qHTS Assay for Inhibitors of BAZ2B | Potency, µM (doses to about 114 µM), for inactives: at the top dose activity change, negative = inhibition, usual class: inhibitors | 360,000 tested, 4.4% active | AID 504333, 2011 | AlphaScreen BAZ2B-H3K14Ac peptide displacement | Bromodomain adjacent to zinc finger domain protein 2B (Homo sapiens), Q9UIF8; also: potency is read from the fitted curve at half-maximal effect; % is scaled to controls: 0 for no effect and ±100 for the full control effect; nearly all actives have a fitted effect of over 60% in size
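AlphaScreen displacement of biotin-H3(5-23)K14Ac peptide (50 nM final) from BAZ2B (50 nM final) in PBS pH 7.4, 0.01% Tween-20; complex preformed 30 min RT, then compounds (top 110 uM) 30 min RT, beads 20 min dark.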
Six1-Eya2 inh = qHTS Assay for Inhibitors of the Six1/Eya2 Interaction | Homeobox protein SIX1 (Homo sapiens) + Protein phosphatase EYA2 (Homo sapiens), … | AlphaScreen GST-Six1/His-Eya2 binding, biochemical; stronger effect = lower value | activity change, % (concentration not given with the values) | 360,000 tested, 0.56% active; in the data active = activity change below about -65%; inconclusive = mostly about -30% to -63%; also: % is scaled to controls: 0 for no effect and ±100 for the full control effect
Target sequence (O00167 whole entry, looked up): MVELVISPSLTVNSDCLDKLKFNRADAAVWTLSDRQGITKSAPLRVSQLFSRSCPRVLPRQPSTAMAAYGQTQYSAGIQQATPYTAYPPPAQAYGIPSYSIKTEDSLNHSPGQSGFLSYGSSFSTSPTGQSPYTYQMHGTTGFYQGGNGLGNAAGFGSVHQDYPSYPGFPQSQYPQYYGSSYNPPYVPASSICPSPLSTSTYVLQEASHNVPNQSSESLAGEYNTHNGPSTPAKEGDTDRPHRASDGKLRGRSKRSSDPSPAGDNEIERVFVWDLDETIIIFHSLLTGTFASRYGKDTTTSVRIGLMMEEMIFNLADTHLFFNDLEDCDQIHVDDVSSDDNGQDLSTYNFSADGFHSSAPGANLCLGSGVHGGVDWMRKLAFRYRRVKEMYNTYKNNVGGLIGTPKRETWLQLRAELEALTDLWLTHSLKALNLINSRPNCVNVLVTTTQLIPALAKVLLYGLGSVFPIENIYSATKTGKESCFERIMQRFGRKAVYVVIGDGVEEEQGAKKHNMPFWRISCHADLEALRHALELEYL
Target sequence (Q15475 whole entry, looked up): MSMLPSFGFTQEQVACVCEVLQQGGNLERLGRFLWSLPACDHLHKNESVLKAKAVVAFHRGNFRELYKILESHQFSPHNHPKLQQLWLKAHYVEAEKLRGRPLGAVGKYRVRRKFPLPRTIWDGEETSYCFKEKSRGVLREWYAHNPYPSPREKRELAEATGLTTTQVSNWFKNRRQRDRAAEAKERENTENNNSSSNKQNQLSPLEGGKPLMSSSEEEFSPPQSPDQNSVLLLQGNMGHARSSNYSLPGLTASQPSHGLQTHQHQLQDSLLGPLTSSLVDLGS
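AlphaScreen luminescence read after one hour at 37 °C in darkness. Pin-transferred compounds met GST-Six1 and His-Eya2 protein (5X stock 250 nM/500 nM) plus glutathione donor and Ni-chelate acceptor beads (5X, 50 ug/mL).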
HP1b chromo inh = HTS for Inhibitors of HP1-beta Chromodomain Interactions with Methylated Histone Tails; Potency, µM (titrated, usually from 114 µM), for the others: at the highest dose activity change, negative = inhibition, usual class: inhibitors; AlphaScreen HP1-beta / biotin-H3K9me3 peptide binding; 390,000 tested, 0.56% active; AID 540317, 2011; Chromobox protein homolog 1 (Homo sapiens), P83916; also: potency is read from the fitted curve at half-maximal effect; nearly all actives have a fitted effect of over 70% in size
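HP1-beta protein (50 nM final) preincubated 30 min at room temperature with biotinylated H3(1-18)K9me3 peptide (50 nM) in PBS pH 7.4, 0.01% Tween-20, then compound added for 30 min. AlphaScreen streptavidin donor/nickel chelate acceptor beads (10 ug/mL final), 30 min dark, luminescence read.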
CtBP-E1A inh = qHTS Assay for Inhibitors of the CtBP/E1A Interaction. CtBP / adenovirus E1A interaction (AlphaScreen). AlphaScreen GST-E1A/His-CtBP binding, 1536-well; stronger effect = lower value. activity change, % (test concentration not listed). 340,000 tested, 0.49% active; in the data active = activity change below about -65%; inconclusive = mostly about -30% to -63%; also: % is scaled to controls: 0 for no effect and ±100 for the full control effect
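Protein mix (5X: 125 nM each GST-E1A, His-CtBP) was incubated with pinned compound 2 h at 37 deg C in dark, in 50 mM Tris pH 8.0 buffer with 300 mM NaCl. Glutathione donor and nickel acceptor beads followed; AlphaScreen signal read after 1 h.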
Numbers without * were called inactive; ? = inconclusive; · = no result shown; [ ] = remark or other dose. Only some compounds are listed: those with a hit (about 10% of all), similar ones and a draw of the others. Unless noted, calls follow the shape of the dose curve; as a rule, active = well fitted inhibition curve with a large enough effect; inconclusive = small, poorly fitted or top-dose-only effect; inactive = no such curve, though single readings can be large or run the other way.

SMILES	G9a block	JMJD2A Tudor inh	BAZ2B inh	Six1-Eya2 inh	HP1b chromo inh	CtBP-E1A inh
CCOc1ccc(S(=O)(=O)Nc2ccc3c(c2)N(C(C)=O)CCC3)cc1	0%[12.7 µM]	5%	-17%	·	22%	·
O=C(c1nc2n(n1)C(c1ccc(Cl)cc1)C=C(c1ccccc1)N2)N1CCOCC1 (stereo not drawn)	3.5µM*	-24%	-33%	-2	14%	-1
COCCN1C(=O)COc2ccccc2C1C(=O)Nc1c(C)cccc1C (stereo not drawn)	·	·	·	-1	·	5
CSc1ccccc1NC(=O)CN(C)Cc1cc(=O)n2ccsc2n1	18%[59 µM]	-16%	-24%	3	19%	0
O=C(c1ccccc1)c1c[nH]cc1-c1ccccc1	-9%[59 µM]	-2%	8%	-4	21%	-6
COc1cccc(-c2nn[nH]n2)c1O	3.5µM*	?	56µM*	?	27%	-27
NS(=O)(=O)c1ccc(NC(=O)CSc2ncnc3ccccc23)cc1	-32%	-13%	79µM*	2	38%	·
COC(=O)c1ccc(CN(Cc2ccc(OC)c(OC)c2)S(=O)(=O)c2ccc(F)c(C(=O)Nc3cc(C)ccc3C)c2)cc1	-21%[59 µM]	-11%	-9%	·	35%	·
COc1ccc(-c2cc(-c3ccccc3)c(C#N)c(SCC(O)CS(=O)(=O)Cc3ccccc3)n2)cc1 (stereo not drawn)	-3%[59 µM]	-1%	-1%	·	46%	·
C1CCN=C(Nc2nn[nH]n2)CC1	?	7.9µM*	79µM*	9	-2%	-5
Nc1[nH]c(=O)[nH]c(=O)c1N=Nc1ccc(C(=O)O)cc1	9%	5%	-22%	1	38%	1
COc1cc(C(c2c(C)[nH][nH]c2=O)c2c(C)[nH][nH]c2=O)ccc1OS(=O)(=O)c1ccc(C)cc1	2.8µM*	-29%	-26%	-9	21%	-8
CCOc1ccccc1NC(=O)CCNS(=O)(=O)c1ccc2c(c1)CCN2C(=O)C1CC1	8%[59 µM]	-12%	1%	·	9%[57 µM]	·
NC(=O)CC(NSc1ccccc1[N+](=O)[O-])C(=O)O (stereo not drawn)	?	35µM*	?	1	-8%	0
COc1cccc(CN2CCC(n3nccc3NC(=O)CCOc3ccccc3)CC2)c1O	·	-27%	·	-2	2%	-10
COC(=O)N/N=C/c1cc(C)n(-c2cccc3ccccc23)c1C	-17%[59 µM]	?	79µM*	-12	?	-3
CCC(CC)c1nnc(NC(=O)c2cc(-c3ccccc3)nc3ccccc23)s1	45µM*	-9%	10%	-1	37%	9
CN(C)c1ccc(C(CNC(=O)COc2ccc(Cl)cc2)N2CCCC2)cc1 (stereo not drawn)	50µM*	3%	35µM*	-29	31%	·
COc1cccc(CN2CC(C(=O)N(C)Cc3ccc(C)cc3)CCC2=O)c1 (stereo not drawn)	6%[59 µM]	-6%	-12%	1	19%	3
CC(C)(COP(=O)(O)OP(=O)(O)OC[C@H]1O[C@@H](n2cnc3c(N)ncnc32)[C@H](O)[C@@H]1OP(=O)(O)O)C(O)C(=O)NCCC(=O)NCCS (stereo partly drawn)	-30%[12.7 µM]	·	·	·	·	·
Cc1ccnc(SCC(=O)Nc2sccc2C#N)n1	-32%	-34%	50µM*	-8	28%	-2
COc1cccc(CNC(=O)CCNC(=O)N2CCn3c2nc2ccccc23)c1	?	-22%	-11%	1	47%	-1
Cc1ccc2c(CC(=O)NCCc3ccc(S(N)(=O)=O)cc3)coc2c1	26%[12.7 µM]	45µM*	-12%	2	16%	11
CCOC(=O)C(C#N)=C1CCC=C(C)C1	·	·	·	2	·	-2
Cc1ccc(NC(=S)N2CCC(c3ccc(C)cc3)C2)cc1 (stereo not drawn)	10µM*	-25%	1%	0	-21%	-2
SMILES	G9a block	JMJD2A Tudor inh	BAZ2B inh	Six1-Eya2 inh	HP1b chromo inh	CtBP-E1A inh
Cc1ccc(N2CCN(c3ccc(C)cc3)C2c2cccnc2)cc1	-20%[12.7 µM]	40µM*	35µM*	?	?	?
COc1cc(NC(=O)c2ccc3c(SCC(=O)O)c4c(nc3c2)CCC4)cc(OC)c1OC	·	-17%	89µM*	2	30%	-6
O=S(=O)(NCc1ccccc1)c1ccc2[nH]c3c(c2c1)CCCCC3	14µM*	?	-20%[57.1 µM]	·	1%	·
CN1CCN(C(=O)/C(=C/c2ccccc2)c2ccccc2)CC1	-7%	-9%	11%	-2	6%	7
COc1c(/C=N/Nc2ccc(C(=O)O)cc2)c(CCN(C)C(C)=O)cc2c1OCO2	45µM*	3%	-15%	-6	44%	·
COCCn1c(C)cc(C(=O)COC(=O)c2ccc([N+](=O)[O-])o2)c1C	79µM*	?	45µM*	-8	4%	-6
CCOC(=O)c1cnc2c(C)cccc2c1Nc1ccc(N2CCOCC2)cc1	28µM*	·	14µM*	·	·	·
CCN1CCN(C(=O)COCc2cc(-c3ccc4c(c3)OCO4)on2)CC1	?	-17%	-16%	5	20%	-5
COc1ccc(OCc2ccc(/C=N\NC(=O)c3sccc3C)o2)cc1	40µM*	-21%	-22%	-18	24%	?
CCOC(=O)CNC(=O)CSc1nc(-c2ccc(C)cc2)ns1	50µM*	6%	-3%	-2	53%	-18
